Molecular target: TMEM218
Experiment: pooled miR-30 sensor sort-seq; sequence = guide strand
Conditions: shRNA
Further: reference of the scale not given here.

Sequence | sensor-assay potency score (higher = more potent)
TGTGATGATCACAGCACCGAAG | -0.957
TAACTTCCACTTCTGGGGCTGG | -0.428
ATGTGATGATCACAGCACCGAA | -1.69
TTAACTTCCACTTCTGGGGCTG | 0.528
ATCCACAATCTTAACTTCCACT | -0.762
AAAAGCAACAGAACTGATGTGA | 0.455
AATCTTAACTTCCACTTCTGGG | -0.603
AAAAAAATGACAGAGAACCTCG | 0.153
AAAGCCAGCAGGACATAGCGGC | -0.627
TCTTAACTTCCACTTCTGGGGC | -0.618
ATCTTAACTTCCACTTCTGGGG | -0.795

Molecular target: TMEM229B
Experiment: as above
Conditions: shRNA

Sequence | sensor-assay potency score (higher = more potent)
TGGCATACAGGTACCAGCGGGA | -0.837
TCCACGATGAGGATGGAGGTGC | -1.19
TCAGCGTCCTTGTCGAAGCGGA | -0.896
TCCTTGTCGAAGCGGAGGCGGA | -1.59
TCACCTCGCAGAAGTAGCCGTG | -0.46
TCGAACTGGGAGTAGTCCCAGG | -0.884
ATCACCTCGCAGAAGTAGCCGT | -0.867
TGAAGTCAAAGTCGAACTGGGA | -0.249
AAGTTCACCACGAACTCCCAGG | -0.691
ATGGCATACAGGTACCAGCGGG | -1.1
AACTCCCACAGGTAGGTCCAGA | -1.06
TTGCGGATGATGAACTGCTCCA | -0.427

Molecular target: TMEM22
Experiment: as above
Conditions: shRNA

Sequence | sensor-assay potency score (higher = more potent)
TTTCTTTGGATTTTCCTCCATA | -0.74
TAAAAGAAGAGTCGTAATCTGT | -0.127
TTGTCCAATCTCATTGATCATT | -1.19
TTGATCATTGGGTCTTCTGTTG | -0.772
TTAACAAAGAATTGTCTTCATC | -1.39
TTTTTTTCTGCAAAGCTCTGGA | 0.243
TAACACACAACTAACACAGATA | -0.611
TAGTATTTCCTGGTAGTCCTGC | -0.0251
TATAACACAAAAGACATTCATA | -0.457
ATTGTCTTCATCAACAATGTTT | -0.906
TTCACCATCACTGTGTTGGGAT | 0.611

Molecular target: TMEM231
Experiment: as above
Conditions: shRNA

Sequence | sensor-assay potency score (higher = more potent)
TTCTCTAGTCGAAACGAGCGGG | 0.0646
TTCTGAAACACGAAGATCTTGA | 0.224
TTAAAATGTAACATGTCCGTCT | 0.405
AACACGAAGATCTTGATTCTTT | -0.0929
TGAGGTCGTAGTCATAGGCAAA | -1.58
TAGCATTAATCACAAATGGAGC | -1.05
